Results on 23 compounds are retold here after PubChem BioAssay (Tox21).

Several values for one entry are separate records, joined by “and”; a condition that tells them apart may be missing. Equal entries are not always repeated. Results filed as inconclusive are left out. Where a structure was tested more than once in an assay, its records may differ in their call. Activity calls are given as the source filed them. Unless noted, calls follow the shape of the dose curve; as a rule, active = well fitted curve in the direction sought with a large enough effect in the repeat runs; inconclusive = weak or mixed curves; inactive = no such curve, though single readings can be large; an effect the other way counts as inactive or inconclusive.

Assay [1] in a line: qHTS assay to identify small molecule agonists of the estrogen receptor alpha (ER-alpha) signaling pathway in the presence of an antagonist - cell viability counter screen (AID 1259386).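 Also: cells exposed to compounds for 22 h at 37 °C before the viability read; nearly all actives have a fitted effect of over 30% in size.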 Also: potency is read from the fitted curve at half-maximal effect. As to activity change, negative = cytotoxicity: series mostly up to about 92 µM. An outline of the steps:
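Using estrogen-depleted VM7Luc4E2 cells, the 15-concentration compound series was applied together with 10.0nM ICI-182,780 and incubated 22hr at 37C/5% CO2. Cell viability was then scored by CellTiter-Fluor.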
On the technique in general: In qHTS, concentration-response curves come from the screen itself.

The target in assay [2] is Progesterone receptor (Homo sapiens) (UniProt P06401). The assay can be described thus: qHTS assay to identify small molecule agonists of the progesterone receptor (PR) signaling pathway (AID 1346784; calls by dose curve; also: nearly all actives have a fitted effect of over 30% in size). An outline of the steps: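 Beta-lactamase reporter read-out: after 16 hr compound treatment at 37C and a further 2 hr at room temperature with LiveBLAzer B/G FRET substrate, fluorescence was measured in PR-UAS-bla HEK 293T cells grown in 2% charcoal-stripped serum.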

Assay [3] has the same target. The assay can be described thus: qHTS assay to identify small molecule antagonists of the progesterone receptor (PR) signaling pathway (AID 1346795; active = well fitted inhibition curve with a large enough effect in the signal ratio in the repeat runs, not every such curve was filed as active; the % refers to the signal ratio; also: potency is read from the fitted curve at half-maximal effect). An outline of the steps:
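Read-out is fluorescence from the LiveBLAzer B/G FRET substrate, cleaved by a UAS-controlled beta-lactamase in PR-UAS-bla HEK293T cells after 16 hr exposure to compound plus 1 nM promegestone (final), followed by 2 hr at room temperature.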

Assay [4] is described as follows: qHTS assay to identify small molecule antagonists of the progesterone receptor (PR) signaling pathway - cell viability counter screen (AID 1346798). Also: series mostly up to about 92 µM; nearly all actives have a fitted effect of over 50% in size. An outline of the steps: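 HEK293T PR-UAS-bla, 2% charcoal-stripped FBS; 4 hr pre-plate; cpd + R5020, 16 h 37C; LiveBLAzer read first; then CellTiter-Glo 30 min RT, luminescence.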
A short description of assay [5]: qHTS assay to identify small molecule agonists of the progesterone receptor (PR) signaling pathway - cell viability counter screen (AID 1346799; calls by dose curve; also: nearly all actives have a fitted effect of over 45% in size). In outline:
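Luminescence from CellTiter-Glo, added after the beta-lactamase FRET read in the same wells, gave cytotoxicity in PR-UAS-bla HEK293T cells treated with compounds for 16 hr at 37C.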

Assay [6] in a line: qHTS assay to identify small molecule antagonists of the TGF-beta/Smad signaling pathway - cell viability counter screen (AID 1346824). Also: nearly all actives have a fitted effect of over 50% in size. Also: potency is read from the fitted curve at half-maximal effect. In outline:
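Cytotoxicity counter-screen run in the same wells as the beta-lactamase Smad reporter read: CellTiter-Glo luminescence after 30 min at room temperature. HEK 293T SBE-bla cells had 5 hr compound exposure at 37 C with TGF-beta1 (0.25 ng/mL stock).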

Assay [7] in a line: qHTS assay to identify small molecule agonists of the TGF-beta/Smad signaling pathway - cell viability counter screen (AID 1346829). Also: nearly all actives have a fitted effect of over 45% in size. Also: potency is read from the fitted curve at half-maximal effect. As to activity change, negative = cytotoxicity: top concentration of the series differs between compounds. An outline of the steps: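 In parallel with the Smad reporter read, viability of HEK 293T cells stably carrying SBE-bla is quantified by ATP luminescence following 5 hr compound treatment.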
Assay [8] in a line: qHTS assay to identify small molecule agonists of the TGF-beta/Smad signaling pathway (AID 1346859; active = well fitted activation curve with a large enough effect in the signal ratio in the repeat runs, not every such curve was filed as active; the % refers to the signal ratio; also: series mostly up to about 77 µM). An outline of the steps: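 SBE-bla HEK 293T, 4,000 cells/well, plated o/n; cpd in DMSO, 5 hr, 37 C/5% CO2; B/G FRET substrate 2 hr RT; ex 405, em 460/530 nm.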
The target of assay [9] is Thyrotropin-releasing hormone receptor (Homo sapiens) (UniProt P34981). Description: qHTS assay to identify small molecule antagonists of the thyrotropin-releasing hormone receptor (TRHR) signaling pathway (AID 1346877; active = well fitted inhibition curve with a large enough effect in the repeat runs, not every such curve was filed as active; also: potency is read from the fitted curve at half-maximal effect). An outline of the steps:
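Calcium signal in dye-loaded TRHR/HEK293 cells; compounds added 5 min before TRH (1 nM final); fluorescence monitored 3 min at 1 s steps.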

Assay [10] shares this target. The assay can be described thus: qHTS assay to identify small molecule agonists of the thyrotropin-releasing hormone receptor (TRHR) signaling pathway (AID 1346891; calls by dose curve; also: potency is read from the fitted curve at half-maximal effect; as to activation: series mostly up to about 58 µM). An outline of the steps: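 Intracellular calcium rise, read as fluorescence every second for 3 min, served as the agonist signal in dye-loaded HEK293 cells expressing TRHR; each compound ran at 15 concentrations in triplicate.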
% is scaled to controls: 0 for no effect and ±100 for the full control effect.

Progesterone receptor (Homo sapiens), sequence (P06401 whole entry, looked up): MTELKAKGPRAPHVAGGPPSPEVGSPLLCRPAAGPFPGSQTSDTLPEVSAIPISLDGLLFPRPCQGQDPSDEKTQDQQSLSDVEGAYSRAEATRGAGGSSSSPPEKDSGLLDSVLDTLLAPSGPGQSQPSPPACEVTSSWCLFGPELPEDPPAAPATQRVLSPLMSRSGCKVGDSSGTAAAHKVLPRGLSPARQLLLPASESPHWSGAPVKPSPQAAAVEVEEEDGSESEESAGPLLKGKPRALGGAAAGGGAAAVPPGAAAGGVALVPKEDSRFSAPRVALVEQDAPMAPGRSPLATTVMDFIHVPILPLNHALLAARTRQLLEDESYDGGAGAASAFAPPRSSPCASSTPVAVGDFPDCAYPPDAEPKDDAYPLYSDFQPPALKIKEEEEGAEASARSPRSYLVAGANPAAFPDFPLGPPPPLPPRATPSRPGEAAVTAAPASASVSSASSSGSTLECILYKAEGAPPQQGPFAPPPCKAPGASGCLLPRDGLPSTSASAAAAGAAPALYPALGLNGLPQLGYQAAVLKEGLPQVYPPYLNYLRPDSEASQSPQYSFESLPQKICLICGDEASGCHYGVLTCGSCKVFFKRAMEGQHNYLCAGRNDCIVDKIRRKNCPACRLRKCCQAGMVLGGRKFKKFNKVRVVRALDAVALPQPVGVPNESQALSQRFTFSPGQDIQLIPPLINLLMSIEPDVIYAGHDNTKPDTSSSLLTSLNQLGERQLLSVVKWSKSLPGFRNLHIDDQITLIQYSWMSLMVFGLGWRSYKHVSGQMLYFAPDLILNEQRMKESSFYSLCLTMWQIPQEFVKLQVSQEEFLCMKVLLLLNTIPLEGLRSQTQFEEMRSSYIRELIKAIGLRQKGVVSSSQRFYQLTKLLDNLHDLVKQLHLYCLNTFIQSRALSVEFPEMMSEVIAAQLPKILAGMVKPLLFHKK
Thyrotropin-releasing hormone receptor (Homo sapiens), sequence (P34981 whole entry, looked up): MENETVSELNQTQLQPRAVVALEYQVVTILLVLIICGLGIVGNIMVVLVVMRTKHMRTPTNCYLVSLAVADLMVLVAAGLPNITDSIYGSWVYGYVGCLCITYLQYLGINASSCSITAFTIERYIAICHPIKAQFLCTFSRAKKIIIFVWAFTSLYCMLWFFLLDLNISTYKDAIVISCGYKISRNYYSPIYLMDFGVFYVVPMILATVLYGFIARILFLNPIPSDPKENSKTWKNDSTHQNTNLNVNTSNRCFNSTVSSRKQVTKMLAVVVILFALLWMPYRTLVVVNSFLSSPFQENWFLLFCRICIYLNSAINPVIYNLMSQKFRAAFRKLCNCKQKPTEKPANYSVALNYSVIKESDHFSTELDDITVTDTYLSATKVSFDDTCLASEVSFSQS

In the case of `Nc1cc([N+](=O)[O-])ccc1C(=O)O`, the Potency result in assay [1], in assay [2], in assay [3], in [4], in assay [5] and in assay [6] was “inactive” in each case. Besides, the Potency result in assay [7], in assay [9] and in [10] was “inactive” in each case. Further, the compound was classed as inactive in assay [8].

As for `O=C(O)COCCN1CCN(C(c2ccccc2)c2ccc(Cl)cc2)CC1` (stereo unspecified), the Potency entry in assay [1], in [2], in assay [3], in assay [4], in assay [5] and in [6] was “inactive” each time. The Potency result in assay [7], in [9] and in assay [10] was “inactive” in each case. In [8], the call was inactive.

For the compound `Cc1ccc(/C(=C\CN2CCCC2)c2ccccn2)cc1`, the Potency result in assay [1], in [2], in assay [3], in [4], in assay [5] and in [6] was “inactive” each time. Also, the Potency entry in assay [7] was “inactive”. The result in assay [8] was inactive.

Consider `C[C@]12C=CC(=O)C=C1CC[C@H]1[C@@H]3C[C@@H](O)[C@](O)(C(=O)CO)[C@@]3(C)C[C@H](O)[C@@]12F`, for which the Potency entry in assay [1], in assay [2], in assay [3], in assay [4], in assay [6] and in [7] was “inactive” throughout. In addition, in [8], the result was inactive.

For `CC1=CC(C)(C)Nc2ccccc21`, the Potency entry in assay [1], in [2], in assay [3], in assay [4], in [5] and in assay [6] was “inactive” throughout. For the same compound, the Potency result in assay [7], in [9] and in [10] was “inactive” in each case. In [8], the result was inactive.

As to `c1ccc2cc3ccccc3cc2c1`, the Potency entry in [1], in [2], in assay [3], in assay [4], in assay [5] and in [6] was “inactive” throughout. In addition, the Potency result in assay [7] is “inactive”. Further, the compound was called inactive in [8].

`CN1CCOCC1`: the Potency entry in assay [1], in assay [2], in assay [3], in assay [4], in assay [5] and in [6] was “inactive” in each case. Also, the Potency entry in assay [7], in assay [9] and in [10] was “inactive” throughout. In addition, the outcome in assay [8] was inactive.

In the case of `O=[Se](O)O`, the Potency in [1] is 38.6 µM (active); in assay [6], 2.46 µM (active); in [7] it was 2.19 µM (active). The results for the activity change, negative = cytotoxicity in assay [1] and in [7] were 10.8% [at 19 µM] (inactive) and 8.13% [at 15.8 µM] (inactive), respectively. Further, the Potency entry in assay [2], in assay [3], in assay [4], in [5], in [9] and in [10] was “inactive” throughout. Also, the viability change, negative = cytotoxic in [6] was 0.606% [at 15.8 µM] (inactive). For the same compound, the activation in assay [8] was -0.714% [at 15.8 µM] (inactive).

As for `C=CCOC(=O)C(=C)C`, the Potency entry in [1], in assay [2], in assay [3], in [4], in assay [5] and in assay [6] was “inactive” throughout. The Potency entry in [7], in assay [9] and in [10] was “inactive” in each case. Further, the compound was called inactive in assay [8].

Consider `FC(F)(F)C(Cl)Br` (stereo unspecified), for which the Potency result in [1], in assay [2], in [3], in assay [4], in assay [5] and in assay [6] was “inactive” throughout. Also, the Potency entry in [7] was “inactive”. In addition, the call in assay [8] was inactive.

On to `CC(=O)Nc1ccc2c(c1)Cc1cc(NC(C)=O)ccc1-2`, for which the Potency entry in [1], in assay [2], in [3], in assay [4], in assay [5] and in assay [6] was “inactive” each time. The Potency entry in [7], in assay [9] and in assay [10] was “inactive” in each case. The compound was called inactive in assay [8].

`CCCN1C=CN(C)C1`: the Potency result in assay [1], in assay [2], in assay [3], in assay [4], in assay [6] and in [7] was “inactive” throughout. Moreover, the compound was called inactive in [8].

For the compound `Nc1ccc(N)c(Cl)c1`, the Potency in assay [1] was 61.1 µM (active); in [3], 27.3 µM (active); in assay [9] it was “inactive and 30.2 µM (active)”; in [10], “inactive and 4.9 µM (active)”. The Potency entry in assay [2], in assay [4], in assay [5], in assay [6] and in assay [7] was “inactive” each time. Besides, the call in assay [8] was inactive.

On to `COc1ccc(C(=O)c2ccccc2O)c(O)c1`, for which the Potency result in [1], in assay [2], in [4], in assay [5], in assay [6] and in [7] was “inactive” throughout. Further, the Potency entry in assay [9] and in [10] was “inactive” in each case. The Potency in assay [3] was 27.2 µM (active) and 23.7 µM (active). Moreover, the result in assay [8] was inactive.

Regarding `C=CC(=O)OCCCC`, the Potency result in assay [1], in assay [2], in assay [3], in [4], in assay [5] and in assay [6] was “inactive” each time. The Potency result in assay [7], in assay [9] and in assay [10] was “inactive” throughout. The outcome in assay [8] was inactive.

On to `CC[C@]12CCCN3CCc4c(n(c5ccccc45)[C@@](O)(C(=O)OC)C1)[C@@H]32`, for which the Potency result in assay [1], in assay [2], in assay [3], in assay [4], in [6] and in assay [7] was “inactive” in each case. Also, the compound was called inactive in assay [8].

Turning to `C1COCCN1`, the Potency entry in [1], in assay [2], in assay [3], in assay [4], in [5] and in [6] was “inactive” each time. Further, the Potency result in [7] is “inactive”. Moreover, the compound was classed as inactive in assay [8].

With `O=S1(=O)CCCO1`, the Potency result in assay [1], in [2], in assay [3], in assay [4], in [6] and in [7] was “inactive” in each case. In addition, in [8], the outcome was inactive.

For `Brc1nc2ccccc2s1`, the Potency result in assay [1], in assay [2], in assay [3], in [4], in assay [5] and in assay [6] was “inactive” throughout. For the same compound, the Potency entry in [7], in [9] and in assay [10] was “inactive” throughout. Further, in [8], the outcome was inactive.

For the compound `c1ccc2c(c1)ccc1cc3c(ccc4ccccc43)cc12`, the Potency result in [1], in assay [2], in [3], in assay [4], in [5] and in assay [6] was “inactive” each time. Moreover, the Potency entry in [7], in [9] and in [10] was “inactive” each time. In addition, the call in assay [8] was inactive.

On to `C[N+](C)(C)CCO`, for which the Potency entry in assay [1], in [2], in [3], in [4], in assay [5] and in assay [6] was “inactive” each time. In [7], the Potency result was “inactive”. Besides, in assay [8], the outcome was inactive.

Consider `CC(=O)Oc1c(C)c(C)c2c(c1C)CC[C@@](C)(CCC[C@H](C)CCC[C@H](C)CCCC(C)C)O2`, for which the Potency entry in [1], in assay [2], in [3], in [4], in assay [5] and in assay [6] was “inactive” in each case. The Potency entry in assay [7], in [9] and in assay [10] was “inactive” throughout. Besides, in [8], the outcome was inactive.

As for `Nc1ccc2c(c1)C(=O)c1ccccc1C2=O`, the Potency result in [1], in [2], in assay [3], in assay [4], in assay [5] and in [6] was “inactive” throughout. For the same compound, the Potency entry in [7], in assay [9] and in assay [10] was “inactive” throughout. Also, the compound was classed as inactive in assay [8].
